FLuc counter = qHTS profiling assay for firefly luciferase inhibitor/activator using purifed enzyme and Km concentrations of substrates (counterscreen for miR-21 project). purified FLuc, Km substrates, luminescence inhibition. Potency, µM (doses to about 57.5 µM), for the others: top-dose activity change, negative = inhibition, usual class: inhibitors. hit rate 6.9% among 360,000. AID 588342, 2011;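 also: plate controls were vehicle for no effect and reference inhibitor for full effect; nearly all actives have a fitted effect of over 55% in size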
Target sequence (P08659 whole entry, looked up): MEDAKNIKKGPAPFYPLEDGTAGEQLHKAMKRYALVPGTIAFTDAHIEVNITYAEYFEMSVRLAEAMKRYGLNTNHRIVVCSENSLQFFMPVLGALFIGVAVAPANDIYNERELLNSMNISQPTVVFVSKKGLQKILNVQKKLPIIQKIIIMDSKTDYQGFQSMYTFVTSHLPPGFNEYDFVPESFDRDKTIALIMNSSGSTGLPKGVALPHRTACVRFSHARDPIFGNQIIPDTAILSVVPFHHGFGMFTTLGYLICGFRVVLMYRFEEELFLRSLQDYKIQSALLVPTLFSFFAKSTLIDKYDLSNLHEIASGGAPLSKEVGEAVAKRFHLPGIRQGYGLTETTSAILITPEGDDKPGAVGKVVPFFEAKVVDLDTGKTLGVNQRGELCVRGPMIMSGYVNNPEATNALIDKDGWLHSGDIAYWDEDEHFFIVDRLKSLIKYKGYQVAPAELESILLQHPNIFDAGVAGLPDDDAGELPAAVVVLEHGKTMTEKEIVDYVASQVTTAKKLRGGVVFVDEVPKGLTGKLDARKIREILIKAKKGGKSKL
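Purified P. pyralis luciferase (10nM final) with 10uM D-luciferin and 10uM ATP (Km levels) in 50mM Tris acetate pH 7.5, 10mM Mg acetate, 0.01% Tween-20, 0.05% BSA; qHTS 6-point titration, ~60 µM downward; luminescence read.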
SMN2 splice up = qHTS Assay for Enhancers of SMN2 Splice Variant Expression | Potency, µM (titrated, usually from 46.1 µM), inactives show at the highest dose activity change, positive = activation, actives largely listed as activators | HEK293 SMN2-luciferase splicing reporter, luminescence, 30-36 h | hit rate 2.8% among 210,000; also: % of control where 0% means no effect; nearly all actives have a fitted effect of over 55% in size
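HEK293 cells carry an SMN2 minigene-luciferase reporter in which exon 7 inclusion puts luciferase in frame. Cells were seeded at 2000 cells/well, attached for 10-12 hours, then exposed to compounds for 30-36 hours at 37C before ONE-Glo luminescence.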
KinaseGlo FLuc = Counterscreen for Luciferase (Kinase-Glo TM) Inhibition; Potency, µM (top dose mostly 38.3 µM), for the others: at the highest dose activity change, negative = inhibition, usual class: inhibitors; hit rate 0.28% among 200,000; Kinase-Glo luciferase, ATP luminescence, 8 min; AID 1379, 2008; also: % is scaled to controls: 0 for no effect and ±100 for the full control effect; nearly all actives have a fitted effect of over 60% in size
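Inhibition of Kinase-Glo luciferase light generation was assessed at 10 uM ATP in pH 7.2 imidazole buffer, with luminescence measured after eight minutes at ambient temperature.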
NPC1 prom act = qHTS Assay for NPC1 Promoter Activators. Huh7 NPC1 promoter luciferase reporter, 24 h. Potency, µM (titrated, usually from 9.22 µM), for inactives: at the highest dose activation, actives largely listed as activators. hit rate 2.4% among 320,000; also: % of control where 0% means no effect; nearly all actives have a fitted effect of over 60% in size
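Huh7 reporter cells (NPC1 promoter driving luciferase) are dosed with compound for 24 h at 37 °C, 5% CO2; luciferase detection reagent is then added and luminescence measured after 10 min at ambient temperature.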
Rab9 promoter act = qHTS Assay for Rab9 Promoter Activators; Huh7 Rab9 promoter-luciferase reporter, luminescence, 24 h; Potency, µM (top dose mostly 9.22 µM), inactives show at the top dose activation, negative = inhibition, actives largely listed as activators; hit rate 2.8% among 320,000; AID 485297, 2010; also: % of control where 0% means no effect; nearly all actives have a fitted effect of over 60% in size
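Steps: seed 1500 Huh7 Rab9-luc cells per well, rest 2 h at 37 °C; add compound in DMSO; incubate 24 h; add luciferase reagent, 10 min ambient; read luminescence.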
ELG1 genotoxic = qHTS screen for small molecules that induce genotoxicity in human embryonic kidney (HEK293T) cells expressing luciferase-tagged ELG1; hit rate 1.3% among 330,000; Potency, µM (highest dose often 46 µM), for the others: at the top dose activity change, positive = activation, usual class: activators; HEK293T ELG1-luciferase reporter, luminescence, 16 h; also: % of control where 0% means no effect; nearly all actives have a fitted effect of over 60% in size
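Screening used a luciferase reporter fused to human ELG1 in HEK293T cells. Luminescence was read on a CCD plate imager after 16 hr exposure and 30 min ONE-Glo incubation.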
* = called active by the depositor; u = inconclusive; x = no result shown; [ ] = remark or other dose. In the library only some 7.5% were active in any assay of this set; here they are far more common. Calls follow the shape of the dose curve; as a rule, active = well fitted curve in the direction sought with a large enough effect; inconclusive = small, poorly fitted or top-dose-only effect, or another doubt; inactive = no such curve, though single readings can be large; an effect the other way counts as inactive or inconclusive. Potency is read from the fitted curve at half-maximal effect.

SMILES	FLuc counter	SMN2 splice up	KinaseGlo FLuc	NPC1 prom act	Rab9 promoter act	ELG1 genotoxic
COC(=O)[C@@]12CCCCN1[C@H](c1ccc(-c3ccc(OC)cc3)c(OC)c1)[C@@H]1C(=O)N(C)C(=O)[C@@H]12	2.0%	x	x	5.9%	0.8%	-8.0%
O=C(N/N=C/c1ccccc1F)c1cccc2ccccc12	-8.3%	x	x	u	u	6.4%
Cc1ccccc1Cn1cc(NC(=O)c2cc(C3CC3)on2)cn1	19µM*	x	x	u	u	-11.4%
Cc1c(N)c(=O)n(-c2ccccc2)n1C	-0.8%	3.8%	-4.9%	-9.9%	-3.8%	-4.0%
Cn1cccc1-c1nc2ccccc2[nH]1	16.9µM*	x	x	u	30.0%	u
CCc1noc(C)c1C(=O)Nc1nc2c(F)cc(F)cc2s1	12µM*	x	x	22.7%	u	-0.5%
O=C(CSc1nnc(SCc2ccccc2)s1)N/N=C/c1ccc(Cl)cc1Cl	0.1%	6.6%	-1.0%	1.2%	-3.1%	5.0%
Cc1ccc(C23CC4CC(CC(C(=O)NC(C)C(N)=O)(C4)C2)C3)cc1 (stereo not drawn)	-0.3%	x	x	-2.0%	-1.8%	0.5%[9.26 µM]
Cc1nnc(SCc2nc3ccccc3s2)n1-c1ccccc1	15.1µM*	u	0.6%	18.9%	21.5%	u
CC(C)(C)c1cc(N2CCOCC2)n2ncc(-c3ccc(Cl)cc3)c2n1	u	x	x	-3.8%	11.7%	1.3%
CN(C)CCCOC1C(C(O)CO)OC2OC(C)(C)O[C@@H]21 (stereo partly drawn)	x	2.7%	-1.2%	x	x	x
O=C1CC(c2nc3ccccc3[nH]2)CN1c1ccccc1 (stereo not drawn)	-0.1%	-4.5%	2.6%	3.3%	2.0%	-5.2%
O=C(CCSc1ccccc1)NCCSCc1ccccc1	21.3µM*	6.1%	-1.3%	2.6%	-3.9%	1.3%
CN(CC(=O)Nc1ccccc1-c1ccccc1)Cc1ccccc1Cl	-9.1%	-15.0%	5.6%	-7.4%	0.8%	-8.8%
O=[N+]([O-])c1cccc2ccc(/C=C/c3ccc(F)cc3)nc12	8.49µM*	u	-3.6%	19.7%	1.3%	24.5%
Nc1c(-c2ccccc2)cnc2cc(-c3ccccc3)nn12	0.601µM*	4.47µM*	-19.9%	1.41µM*	0.708µM*	2.59µM*
COc1ccc(CNc2ncc(-c3ccc(Cl)cc3)n2C)c(OC)c1OC	-0.8%	x	x	-1.8%	-7.2%	-6.8%
Cc1cccc2sc(NC(=O)c3ccc(OCC4CCCO4)cc3)nc12 (stereo not drawn)	10.7µM*	2.8%	-1.2%	26.7%	-3.0%	6.4%
Cc1ccc(/C(O)=C/C(=O)C(=O)NC23CC4CC(CC(C4)C2)C3)cc1	16.9µM*	x	x	u	3.16µM*	5.9%
Cc1ccc(OCCC(=O)OCC(=O)c2c(N)n(C)c(=O)n(C)c2=O)cc1	-11.1%	x	x	4.0%	1.0%	-4.0%
COc1cc([N+](=O)[O-])ccc1NC(=O)CCCOc1ccccc1	-1.2%	6.4%	7.2%	0.7%	0.6%	1.4%
CC(C)c1ccc(NC(=O)N2CCc3ccccc3C2)cc1	10.7µM*	12.6µM*	1.1%	u	3.98µM*	u
Cc1nc(NS(=O)(=O)c2ccccc2)sc1C(=O)NNS(=O)(=O)c1ccccc1	-10.0%	x	x	-4.1%	1.2%	0.5%
COc1cccc(Nc2nc(-c3sc(NC(=O)c4ccco4)nc3C)cs2)c1	23.9µM*	1.0%	-11.6%	-6.2%	-5.8%	-8.4%
Cc1cccc2nc(CSc3nc4ccccc4o3)cn12	15.1µM*	-1.6%	-4.5%	0.8%	19.8%	12.8%
SMILES	FLuc counter	SMN2 splice up	KinaseGlo FLuc	NPC1 prom act	Rab9 promoter act	ELG1 genotoxic
Fc1ccccc1/C=N/Nc1ncnc2nc[nH]c12	u	12.6µM*	-13.7%	29.3%	23.5%	20.6µM*
CCOc1ccc(NC(=O)Cn2nc3c(cc2=O)CC(C)CC3)cc1 (stereo not drawn)	-16.8%	x	x	x	x	x
CC(=O)Nc1ccc(NC(=O)COc2cc(O)c3c(c2)OC(C)(C)CC3=O)cc1	21.3µM*	x	x	10.8%	1.8%	10.2%
Fc1ccc(-c2csc(-c3ccncc3)n2)cc1	u	-9.3%	0.6%	22.8%	16.7%	-7.9%
COc1ccc2oc(C(=O)NNC(=O)c3ccc(F)cc3)c(C)c2c1	u	x	x	22.0%	24.8%	u
COc1ccccc1CCNC(=O)C(=O)c1cn(CC(=O)N2CCOCC2)c2ccccc12	23.9µM*	x	x	15.3%	18.0%	9.8%
O=[N+]([O-])c1ccc(CN2C=NS(=O)(=O)c3ccccc32)cc1	-1.5%	8.5%	0.1%	-3.0%	6.7%	-4.7%
CCCCN1CC[C@@H]2C=CC[C@H](C(=O)OC)[C@@H]2C1=O	x	x	0.5%[39.9 µM]	x	x	7.5%
COc1cc(C(=O)Nc2ccc(Cl)c(C(F)(F)F)c2)cc(OC)c1OC	21.3µM*	-8.0%[1.84 µM]	-1.9%	0.2%	8.9%	1.6%
CCCCCNC(=O)c1ccc2c(=O)[nH]c3c(C(=O)NCC4CCCO4)sc(=S)n3c2c1 (stereo not drawn)	u	19.9%	-3.1%	-1.1%	-2.2%	-12.3%
CCCCOCCOCCSC#N	x	-5.1%	x	x	x	x
CCOC(=O)C1CCCN(C(=S)Nc2cccc(Cl)c2)C1 (stereo not drawn)	3.8%	-30.1%	5.8%	-2.0%	-0.3%	-0.8%
NC(=O)C1CCN(C(=O)CNC(=O)c2ccc(F)cc2)CC1	x	x	x	x	x	5.4%
Cc1ccc(CNc2ccc3c(c2)ncn3C(C)C)cc1	6.01µM*	x	x	2.24µM*	2.82µM*	9.2µM*
Cc1ccc(NC(=O)C(=O)c2cn(CC(=O)N3CCCCC3)c3ccccc23)cc1	9.53µM*	4.4%	0.4%	1.2%	-2.3%	-1.4%
COc1ccc(-c2nc3ccccc3c(=O)o2)cc1OC	8.49µM*	6.8%	-5.8%	10.2%	16.5%	9.8%
Cc1cc(C(=O)CSc2n[nH]c(N)n2)c(C)n1C1CC1	-19.5%	12.5%	-4.3%	12.4%	26.7%	4.0%
CN1C(=O)c2ccc(C(=O)Nc3ccc4c(c3)OCO4)cc2C1=O	2.39µM*	x	x	14.7%	12.2%	u
Cc1ccc(C(=O)NCC(=O)NC23CC4CC(CC(C4)C2)C3)cc1	-19.1%	x	x	26.1%	u	16.4µM*

Compound activity deposited in PubChem by National Center for Advancing Translational Sciences (NCATS).
